The list is not random: actives were taken first. Their share in the collection is about 2.4%.
D2 PAM-1 – potentiates the human D2 dopamine receptor allosterically; P14416; DiscoveRx D2 beta-arrestin cells, luminescence, 90 min; 100% = 57 uM dopamine signal; AID 624464; 360,000 tested, 0.23% active; potentiation, % (concentration not given with the values); in the data active = potentiation above about 50%; inconclusive = mostly about 30% to 49%
Target sequence (P14416 whole entry, looked up): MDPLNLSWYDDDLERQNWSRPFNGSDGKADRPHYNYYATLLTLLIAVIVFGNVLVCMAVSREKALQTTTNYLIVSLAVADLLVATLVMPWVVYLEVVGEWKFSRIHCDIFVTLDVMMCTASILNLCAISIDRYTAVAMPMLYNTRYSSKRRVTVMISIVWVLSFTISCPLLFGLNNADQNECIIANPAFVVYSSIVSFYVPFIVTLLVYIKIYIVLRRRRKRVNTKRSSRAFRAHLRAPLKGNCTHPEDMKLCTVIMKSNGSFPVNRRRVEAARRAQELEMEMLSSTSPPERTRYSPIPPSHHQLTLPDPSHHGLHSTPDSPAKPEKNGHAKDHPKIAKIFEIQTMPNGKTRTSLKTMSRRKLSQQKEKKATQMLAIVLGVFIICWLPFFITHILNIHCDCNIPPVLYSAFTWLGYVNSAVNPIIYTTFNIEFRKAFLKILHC
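D2 cells co-treated with compound plus 50 nM dopamine (EC20) for 90 min at 37 deg C to detect potentiation. Beta-arrestin recruitment was read as enzyme-fragment luminescence after 1 h at ambient temperature. Full response was set by 57 uM dopamine.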
D2 ag-1 – human D2 receptor agonism in beta-arrestin assay; P14416; DiscoveRx PathHunter D2 beta-arrestin, luminescence, 90 min; 100% = 57 uM dopamine signal; activation, % (test concentration not listed); 360,000 tested, 0.084% active; AID 624465; in the data active = activation above about 40%; inconclusive = between about 15% and that limit
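DiscoveRx PathHunter D2 beta-arrestin cells (2,100/well) attached overnight, then compound-stimulated 90 min at 37 C in HBSS/10 mM HEPES/0.1% Tween-20 buffer; beta-galactosidase complementation read by luminescence after 1 h at ambient temperature. Dopamine 57 uM final (EC100) as control.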
D2 PAM-2 – positively modulates the human D2 dopamine receptor allosterically; HEK293 T-REx D2, calcium flux, EC20 dopamine potentiation; AID 485347; 340,000 tested, 0.34% active; potentiation, % at 10 µM;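 active = potentiation over 3 SD above the plate norm, cut at about 30% in these data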; note: 0% is about no effect
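Tetracycline-induced Hek293 Trex D2 cells, force-coupled to calcium, loaded with no-wash calcium dye. Compound added with 180 s kinetic read for agonism, then EC20 dopamine and a further 180 s read for potentiation.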
D2 ag-2 – activates the human D2 dopamine receptor. HEK293 T-REx D2 cells, calcium flux agonist mode. 340,000 tested, 0.53% active. activation, % at 2 µM. P14416;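 active = activation over 3 SD above normal in the single-dose calcium agonist read, cut at about 30% in these data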; note: 0% is about no effect
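Calcium-flux readout, 1 cycle/sec over 180 s following compound pin transfer, in inducible HEK293 Trex D2 cells (force-coupled); dopamine controls included. Positive calcium responses during this window marked compounds as potential agonists.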
D2 antagonist – antagonizes the human D2 dopamine receptor; P14416; HEK293 TREx D2 cells, calcium flux, dopamine EC80; inhibition, % at 10 µM; 340,000 tested, 2% active; AID 485344; in the data active = inhibition above about 30%; inactive = below that, where a call was filed; note: 0% is about no effect
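Antagonism is scored as inhibition of an EC80 dopamine-evoked calcium signal in a force-coupled, tetracycline-inducible HEK293 T-REx D2 line, with compound present 180 s before agonist.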
D3 arrestin ag – D3 receptor agonism confirmed, beta-arrestin readout. AID 720506. DiscoveRx D3 beta-arrestin cells, luminescence, 90 min. shares compounds with D2 ag-2. 2,300 tested, 4% active. Potency, µM (series often up to 76.9 µM), without a hit: at the highest dose activation, hits mostly activators;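 note: potency is the fitted concentration of half-maximal effect; 100% = dopamine control response; nearly all actives have a fitted effect of over 70% in size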
D2 ag-3 – counter-screen for D3 agonists: human D2 dopamine receptor agonism; AID 720507; shares compounds with D2 ag-2; DiscoveRx PathHunter D2 beta-arrestin, luminescence, 90 min; response scale: percent relative to full dopamine signal; Potency, µM (series often up to 76.9 µM), for the others: at the highest dose activation, most hits filed as activators; 2,300 tested, 5.9% active; note: potency is the fitted concentration of half-maximal effect; % of control where 0% means no effect; nearly all actives have a fitted effect of over 70% in size
* hit, by the source's call; ? = inconclusive; nt = not tested or not shown; ! = a repeat was not active. Unless noted, calls come from the whole dose curve; as a rule, active = well fitted activation curve with a large enough effect; inconclusive = small, poorly fitted or top-dose-only effect; inactive = flat fitted curve, though single readings scatter.

SMILES	D2 PAM-1	D2 ag-1	D2 PAM-2	D2 ag-2	D2 antagonist	D3 arrestin ag	D2 ag-3
CC(=O)Oc1oc(-c2ccccc2)nc1/C=N/c1ccccn1	-11	2	-1	1	-5	nt	nt
Cc1coc(C)c1C(=O)Nc1ccc2ccccc2c1	-10	-2	2	0	4	-7%	-2%
Cc1nn(C)c(C)c1S(=O)(=O)N(CC(=O)NCCc1ccccc1)c1ccc(C(C)C)cc1	nt	nt	1	-1	nt	nt	nt
CCS(=O)(=O)N1CCN(C(C)CCc2ccccc2)CC1 (centres undefined)	3	13	-21	61*	28	?	?
CC(C)Oc1cccc(C(=O)Nc2ccc(-c3nc4cc(Cl)cc(Cl)c4o3)cc2)c1	nt	nt	-8	0	nt	nt	nt
CC1COc2ccccc2N1C(=O)c1ccccc1Cl (centres undefined)	1	?	-5	41*	23	-5%	16%
OC(COC(c1ccccc1)c1ccccc1)CN1CCN(c2ccccn2)CC1 (centres undefined)	-15	13	-19	77*	78*	4.5µM*	?
COc1cc(C(=O)CCN2CCC(c3ccccc3)C2)cc(OC)c1OC (centres undefined)	-39	-4	-26	46*	24	-9%	-3%
Cn1cc[nH]c1=S	11	-4	-12	25	-4	-3%	-4%
CC(C)OC(=O)c1c(NS(=O)(=O)c2ccccc2)sc2c1CCCC2	-1	-2	3	1	26	-11%	-5%
COc1cccc(NC(=O)CN(C)C(=O)c2ccc3c(c2)C(=O)N(CCC(C)C)C3=O)c1	-1	2	8	0	-14	7%	3%
CCOC(=O)N1CCC(N(CCCOC)C(=O)Nc2ccc(CC)cc2)CC1	-6	-2	-14	17	-8	-5%	-1%
O=C(CSc1nc2c([nH]c3ccccc32)c(=O)n1-c1ccc(F)cc1)NCC1CCCO1 (centres undefined)	nt	nt	7	0	nt	nt	nt
COC(=O)C1CCN(S(=O)(=O)CCNC(=O)c2ccc(F)cc2)CC1	-6	-5	9	0	-7	nt	nt
c1cnc(N2CCN(Cc3ccc4c(c3)OCO4)CC2)nc1	62*!	41*!	-26	80*	89*	?	0.05µM*
NNC(=O)CCn1nnc2ccccc21	-25	4	-4	nt	nt	-7%	-3%
O=C(c1noc2c1CCCCC2)N1CCN(c2cccc(C(F)(F)F)c2)CC1	nt	nt	6	-1	nt	nt	nt
CC(C)[C@H](Nc1ccc(S(=O)(=O)N2CCOCC2)cc1[N+](=O)[O-])C(=O)OCC(=O)N(C(C)C)C(C)C	-10	0	1	2	23	-9%	7%
CCOc1ccc(S(=O)(=O)NN=C(C)c2cccnc2)cc1	1	7	nt	nt	nt	nt	nt
O=C(NCCN1CCN(c2ccccc2)CC1)C1CCN(S(=O)(=O)c2cccc3nsnc23)CC1	-1	?	nt	28	55*	?	22%
COc1ccc(NS(=O)(=O)c2cc(C(=O)N3CCC3)ccc2C)cc1	-4	10	-12	25	29	-3%	9%
O=C(COc1ccccc1[N+](=O)[O-])N(Cc1ccccc1)c1ccccn1	11	?	-30	53*	21	?	?
CCN(CC)S(=O)(=O)c1ccc(NC(=O)c2cc(C(=O)OC)cc([N+](=O)[O-])c2)cc1	5	3	-19	46*	0	9%	4%
CC1CCCC(NC(=O)C2COc3ccccc3O2)C1C (centres undefined)	-19	-1	6	-1	-14	-3%	-3%
Cc1cc(=O)oc2cc(OC(C)C(=O)Nc3nccs3)ccc12 (centres undefined)	-1	-3	nt	nt	nt	-3%	-5%
SMILES	D2 PAM-1	D2 ag-1	D2 PAM-2	D2 ag-2	D2 antagonist	D3 arrestin ag	D2 ag-3
COc1ccc(C2CC(c3ccccc3)n3nnnc3N2)cc1 (centres undefined)	-6	-2	4	1	-2	nt	nt
O=C(CCCCCNC(=O)c1ccccc1Br)N=Nc1c(O)[nH]c2ccccc12	-7	6	7	28	5	-2%	5%
CCn1c(=O)c(C(=O)NNC(=O)c2ccccc2Cl)c(O)c2ccccc21	-10	-2	nt	-3	-17	nt	nt
FC(F)(F)c1ccccc1NC(=S)N1CCN(c2ccccn2)CC1	2	-2	-5	41*	-8	3%	1%
CCOC(=O)C1CCN(C(=O)Nc2ccc3oc(C)nc3c2)CC1	-3	-2	nt	nt	nt	nt	nt
O=C1CSC(=Nc2ccccc2)N1Cc1ccccc1	-7	2	nt	nt	nt	-5%	-1%
O=C(Nc1ccccc1C(F)(F)F)C(O)(c1ccccc1)C1CCCCC1 (centres undefined)	-10	-3	-8	1	3	-12%	-2%
CC(OC(=O)/C=C/c1ccco1)C(=O)NC1CCCCC1C (centres undefined)	-1	-1	11	0	5	-2%	-4%
C(#Cc1ccccc1)CN1CCN(c2ccccn2)CC1	-10	5	-17	45*	20	10%	11%
CCc1noc(C)c1C(=O)NNC(=O)c1cc(OC)cc(OC)c1	-1	0	-8	2	-21	-3%	-4%
O=[N+]([O-])c1cccc(CN2CCN(c3ncccn3)CC2)c1	8	?	-17	75*	29	9%	?
CN(CC(=O)NCCN1CCN(c2ccccc2)CC1)S(=O)(=O)c1ccc2c(c1)CCC(=O)N2	-6	1	-22	82*	75*	?	?
CC(=O)c1ccc(OCC(O)CN2CCN(Cc3ccccc3)CC2)cc1 (centres undefined)	-3	-7	-3	9	17	-21%	4%
COc1ccc(C)cc1NC(=O)c1ccc2nc(Cc3ccccc3)oc2c1	nt	nt	16	0	nt	nt	nt
CCOc1ccc(CCNC(=O)c2ccc3nc(N4CCOCC4)sc3c2)cc1OCC	-4	0	7	0	8	14%	1%
CCOC(=O)c1c(C)[nH]c(CCC(=O)NCc2cc(Br)ccc2OC)c1C	nt	nt	-11	0	nt	nt	nt
CCCCc1cc(=O)oc2cc(C)cc(OCC(=O)NC(Cc3ccc(Cl)cc3)C(=O)O)c12 (centres undefined)	-1	-5	7	0	-8	nt	nt
COc1ccc2ccccc2c1CN1CCN(C(=O)c2ccco2)CC1	26	58*	-27	69*	89*	?	25µM*
COc1cccc(/C=N/NC(=S)Nc2cccc(S(=O)(=O)N(C)C)c2)c1	-5	-1	-11	2	1	nt	nt
COc1cccc(N2CCN(Cc3nc(N)nc(N4CCCc5ccccc54)n3)CC2)c1	5	?	-25	56*	59*	27%	?
CN(C)CCNc1oc(-c2ccc(COc3ccc(Cl)cc3)o2)nc1C#N	nt	nt	-1	nt	nt	nt	nt
